# Test results as given in PubChem BioAssay (EPA / NIEHS).
# Activity calls are given as the source filed them. How the source made its calls: active means hit-call score of the fitted dose curve at least 0.9, where 1 is the maximum; inactive means score below 0.9.
# How the values were obtained:
# [1] = molecular target: CCAAT/enhancer-binding protein beta (Homo sapiens) (UniProt P17676); test: ATG_C_EBP_CIS: Attagene CIS-FACTORIAL HepG2 Assay for human CCAAT/Enhancer Binding Protein (C/EBP) beta (AID 2282927); conditions: HepG2 Attagene cis-factorial transcription factor reporter; actives raise or lower the signal
# In short: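 Following a 24 h incubation with test chemical, transfected HepG2 cells yielded RNA whose reporter transcripts were quantified by RT-PCR and fluorescent capillary electrophoresis, with DMSO serving as baseline for bidirectional fitting.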
# [2] = ATG_DR4_LXR_CIS: Attagene CIS-FACTORIAL HepG2 Assay for human Liver X Receptor (LXR), DR4 submotif (AID 2282929); conditions: HepG2 Attagene DR4 cis-reporter, mRNA transcription; AC50: actives raise or lower the signal unless noted; outcome: actives raise or lower the signal unless noted
# In short: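 Measures endogenous transcription factor activity via a DR4-driven reporter transcript in human HepG2 cells. Compounds incubated 24 h; mRNA quantified by RT-PCR and capillary electrophoresis, analysed as gain or loss of signal versus DMSO.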
# [3] = molecular target: Aryl hydrocarbon receptor (Homo sapiens) (UniProt P35869); test: ATG_Ahr_CIS: Attagene CIS-FACTORIAL HepG2 Assay for human Aryl Hydrocarbon Receptor (Ahr) (AID 2282930); conditions: HepG2 AhR cis-factorial reporter transcription; actives raise or lower the signal
# In short: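 Values derive from bidirectional fitting against DMSO negative control. Underlying signal: cis-element reporter mRNA in transiently transfected HepG2, harvested 24 h post-dose and measured by RT-PCR plus capillary electrophoresis.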
# [4] = ATG_AP_1_CIS: Attagene CIS-FACTORIAL HepG2 Assay for human Activator Protein 1 (AP-1) (AID 2282931); conditions: HepG2 Attagene cis-factorial AP-1 reporter mRNA; actives raise or lower the signal
# In short: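 Bidirectional concentration-response fitting against DMSO controls. Underlying signal: reporter mRNA from cis-promoter constructs in transiently transfected HepG2, measured after 24 h by RT-PCR and capillary electrophoresis.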
# [5] = ATG_AP_2_CIS: Attagene CIS-FACTORIAL HepG2 Assay for human Activator Protein 2 (AP-2) (AID 2282932); conditions: HepG2 AP-2 cis-reporter, Attagene transcription factor profiling; AC50: actives raise or lower the signal unless noted; outcome: actives raise or lower the signal unless noted
# In short: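 Cells (HepG2) transfected with promoter-driven reporter constructs, treated 24 h. Total RNA reverse-transcribed, reporter cDNA PCR-amplified, FAM-labelled by primer extension, digested, resolved by capillary electrophoresis. Activity fitted both directions versus DMSO.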
# [6] = ATG_BRE_CIS: Attagene CIS-FACTORIAL HepG2 Assay for human Bone Morphogenetic Protein (BMP) Response Element (BRE) (AID 2282933); conditions: HepG2 BMP response element reporter, Attagene transcription factor profiling; actives raise or lower the signal
# In short: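 Multiplexed cis-reporter assay, HepG2, 24 h exposure. mRNA from reporter units quantified via RT-PCR/CE; DMSO baseline; bidirectional curve fit.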
# [7] = molecular target: Retinoic acid receptor alpha (Homo sapiens) (UniProt P10276); test: ATG_DR5_RAR_CIS: Attagene CIS-FACTORIAL HepG2 Assay for human Retinoic Acid Receptor Alpha (RARE), DR5 submotif (AID 2282934); conditions: HepG2 Attagene cis-factorial RARE DR5 reporter, mRNA; actives raise or lower the signal
# In short: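 Endpoint fitted in both directions relative to DMSO as negative control. It reflects DR5 cis-element reporter mRNA induction in transiently transfected HepG2 cells, measured 24 h after dosing through RT-PCR and fluorescent capillary electrophoresis.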
# [8] = molecular target: Transcription factor E2F1 (Homo sapiens) (UniProt Q01094); test: ATG_E2F_CIS: Attagene CIS-FACTORIAL HepG2 Assay for human E2F Transcription Factor 1 (AID 2282935); conditions: HepG2 Attagene cis-reporter, E2F reporter RNA transcripts; actives raise or lower the signal
# In short: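 First, HepG2 cells were transfected with reporter transcription units. Next, they were dosed for 24 h. Then RNA was isolated, converted to cDNA, PCR-amplified, FAM-labeled, HpaI-digested and analyzed by capillary electrophoresis.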
# [9] = ATG_E_Box_CIS: Attagene CIS-FACTORIAL HepG2 Assay for human Enhancer Box (E-box) (AID 2282936); conditions: HepG2 E-box cis-reporter transcription, actives raise or lower the signal
# In short: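 Endogenous transcription factor activity was sensed in human HepG2 liver cells through transfected cis-promoter reporter units. After 24 h of dosing, total RNA was reverse-transcribed and reporter cDNA resolved by capillary electrophoresis.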
# [10] = ATG_EGR_CIS: Attagene CIS-FACTORIAL HepG2 Assay for human Early Growth Response 1 (EGR1) (AID 2282938); conditions: HepG2 Attagene CIS-FACTORIAL EGR reporter mRNA; actives raise or lower the signal
# In short: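 Cell-based multiplex transcription assay: HepG2 carrying transfected cis-element reporter units, 24 h chemical treatment. Fluorescence from capillary electrophoresis of RT-PCR products gives mRNA levels; fitting is bidirectional relative to DMSO.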
# [11] = ATG_ERE_CIS: Attagene CIS-FACTORIAL HepG2 Assay for Estrogen Response Element (ERE) (AID 2282940); conditions: HepG2 ERE cis-reporter, Attagene RNA transcript; actives raise or lower the signal
# In short: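 Fluorescence of capillary-separated, FAM-labelled reporter cDNA fragments indicates reporter mRNA levels in HepG2 cells exposed to chemicals for 24 h. Transient transfection with cis-regulated units; data fitted in both directions against DMSO.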
# [12] = ATG_Ets_CIS: Attagene CIS-FACTORIAL HepG2 Assay for human Erythroblast Transformation Specific (ETS) (AID 2282941); conditions: HepG2 ETS cis-reporter transcription; AC50: actives raise or lower the signal unless noted; outcome: actives raise or lower the signal unless noted
# In short: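 RT-PCR/capillary electrophoresis fluorescence read-out of reporter mRNA; HepG2 transient multi-reporter transfection; 24 h compound exposure; gain or loss of signal fitted bidirectionally relative to DMSO.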
# [13] = molecular target: Hepatocyte nuclear factor 3-beta (Homo sapiens) (UniProt Q9Y261); test: ATG_FoxA2_CIS: Attagene CIS-FACTORIAL HepG2 Assay for human Forkhead box A2 (FOXA2) (AID 2282942); conditions: HepG2 cis-reporter transcription factor activity, 24 h; actives raise or lower the signal
# In short: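 In transiently transfected human HepG2 cells, promoter-driven reporter mRNA levels after 24 h chemical exposure are determined via RT-PCR with capillary electrophoresis. DMSO serves as baseline for bidirectional fitting.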
# [14] = ATG_FoxO_CIS: Attagene CIS-FACTORIAL HepG2 Assay for human Forkhead box O (FoxO) (AID 2282943); conditions: HepG2 Attagene cis-reporter, FoxO element, mRNA; actives raise or lower the signal
# In short: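 Values reflect reporter mRNA induction or loss in HepG2 cells 24 h post-dosing, fitted bidirectionally with DMSO as negative control and baseline. Detection used RT-PCR and fluorescence capillary electrophoresis.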
# [15] = ATG_GLI_CIS: Attagene CIS-FACTORIAL HepG2 Assay for human Zinc Finger Protein GLI1 (AID 2282945); conditions: HepG2, Attagene cis-factorial reporter mRNA, GLI element; actives raise or lower the signal
# In short: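 HepG2 cells transiently transfected with cis-promoter multiplexed reporter units report endogenous transcription factor activity. After 24 h chemical exposure, reporter mRNA was quantified by RT-PCR, 6-FAM labelling, HpaI digestion and capillary electrophoresis, with bidirectional fitting against DMSO.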
# [16] = ATG_M_61_CIS: Attagene CIS-FACTORIAL HepG2 Assay for M61 Transcription Factor (Internal Marker) (AID 2282937); conditions: HepG2 Attagene CIS-FACTORIAL M61 internal marker reporter; actives raise or lower the signal
# In short: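 Fluorescence from labelled cDNA fragments, separated by capillary electrophoresis, quantifies reporter induction. HepG2 cells bearing transiently transfected cis-promoter MRTUs were incubated with test chemical for 24 h; DMSO defined baseline for gain/loss fitting.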
# [17] = ATG_M_19_CIS: Attagene CIS-FACTORIAL HepG2 Assay for M19 Transcription Factor (Internal Marker) (AID 2282939); conditions: HepG2 Attagene CIS-FACTORIAL M19 internal marker reporter; actives raise or lower the signal
# In short: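 Signals come from fluorescence of labelled reporter-specific PCR fragments resolved by capillary electrophoresis, following 24 h treatment of HepG2 cells transfected with cis-promoter reporter units; activity was fitted in both directions relative to DMSO.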
# [18] = ATG_GATA_CIS: Attagene CIS-FACTORIAL HepG2 Assay for human GATA Binding Protein (AID 2282944); conditions: HepG2 GATA cis-element reporter, Attagene multiplex mRNA; actives raise or lower the signal
# In short: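 After transfecting HepG2 cells with multiple cis-regulated reporter units, chemicals are dosed for 24 h; isolated RNA undergoes RT-PCR and fluorescent labeling before capillary electrophoresis, with activity expressed against DMSO.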
# [19] = molecular target: Bile acid receptor (Homo sapiens) (UniProt Q96RI1); test: ATG_IR1_CIS: Attagene CIS-FACTORIAL HepG2 Assay for human Nuclear Receptor Subfamily 1 Group H Member 4 (NR1H4), IR1 submotif (AID 2282946); conditions: IR1 reporter transcription, actives raise or lower the signal
# In short: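 Readout: reporter transcript levels by RT-PCR with fluorescent capillary electrophoresis, from HepG2 cells transiently transfected with multiplexed cis-regulated reporters and dosed 24 h. Gain- or loss-of-signal fitted versus DMSO negative control.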
# [20] = ATG_CMV_CIS: Attagene CIS-FACTORIAL HepG2 Assay for human CMV (Internal Marker) (AID 2282928); conditions: HepG2 CMV promoter reporter, transcription factor profiling; actives raise or lower the signal;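 further: endpoint acts as a background internal control marker rather than a target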
# In short: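 Readout: fluorescent reporter cDNA fragments separated by capillary electrophoresis after RT-PCR and HpaI cut. Cells: HepG2 carrying transfected cis-promoter reporter constructs, dosed 24 h. Endpoint serves as background internal-marker control, fit bidirectionally versus DMSO.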
# Chain of Retinoic acid receptor alpha (Homo sapiens) (P10276 whole entry, looked up): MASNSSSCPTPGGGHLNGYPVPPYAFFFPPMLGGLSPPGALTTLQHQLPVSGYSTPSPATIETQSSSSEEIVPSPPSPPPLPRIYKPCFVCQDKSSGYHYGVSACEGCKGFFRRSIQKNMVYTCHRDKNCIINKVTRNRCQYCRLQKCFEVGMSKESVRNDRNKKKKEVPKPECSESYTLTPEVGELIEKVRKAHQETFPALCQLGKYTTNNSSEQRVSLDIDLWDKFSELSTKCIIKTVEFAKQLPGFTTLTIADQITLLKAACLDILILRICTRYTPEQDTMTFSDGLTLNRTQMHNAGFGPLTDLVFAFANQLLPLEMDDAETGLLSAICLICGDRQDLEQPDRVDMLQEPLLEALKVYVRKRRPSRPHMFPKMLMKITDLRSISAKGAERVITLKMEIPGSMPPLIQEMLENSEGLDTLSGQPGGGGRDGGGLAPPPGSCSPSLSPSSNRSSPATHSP
# Chain of Transcription factor E2F1 (Homo sapiens) (Q01094 whole entry, looked up): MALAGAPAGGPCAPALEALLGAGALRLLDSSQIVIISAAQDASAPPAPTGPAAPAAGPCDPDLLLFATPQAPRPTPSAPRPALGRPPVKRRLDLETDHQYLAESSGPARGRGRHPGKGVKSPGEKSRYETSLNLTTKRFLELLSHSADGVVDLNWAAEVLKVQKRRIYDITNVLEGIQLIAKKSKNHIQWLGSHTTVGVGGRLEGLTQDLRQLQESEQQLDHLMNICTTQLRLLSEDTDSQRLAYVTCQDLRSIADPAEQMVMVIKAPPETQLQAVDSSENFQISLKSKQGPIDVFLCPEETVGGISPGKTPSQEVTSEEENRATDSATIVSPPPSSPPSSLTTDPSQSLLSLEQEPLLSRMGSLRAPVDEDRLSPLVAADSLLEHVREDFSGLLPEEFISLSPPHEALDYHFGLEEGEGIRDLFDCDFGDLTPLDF
# Chain of Aryl hydrocarbon receptor (Homo sapiens) (P35869 whole entry, looked up): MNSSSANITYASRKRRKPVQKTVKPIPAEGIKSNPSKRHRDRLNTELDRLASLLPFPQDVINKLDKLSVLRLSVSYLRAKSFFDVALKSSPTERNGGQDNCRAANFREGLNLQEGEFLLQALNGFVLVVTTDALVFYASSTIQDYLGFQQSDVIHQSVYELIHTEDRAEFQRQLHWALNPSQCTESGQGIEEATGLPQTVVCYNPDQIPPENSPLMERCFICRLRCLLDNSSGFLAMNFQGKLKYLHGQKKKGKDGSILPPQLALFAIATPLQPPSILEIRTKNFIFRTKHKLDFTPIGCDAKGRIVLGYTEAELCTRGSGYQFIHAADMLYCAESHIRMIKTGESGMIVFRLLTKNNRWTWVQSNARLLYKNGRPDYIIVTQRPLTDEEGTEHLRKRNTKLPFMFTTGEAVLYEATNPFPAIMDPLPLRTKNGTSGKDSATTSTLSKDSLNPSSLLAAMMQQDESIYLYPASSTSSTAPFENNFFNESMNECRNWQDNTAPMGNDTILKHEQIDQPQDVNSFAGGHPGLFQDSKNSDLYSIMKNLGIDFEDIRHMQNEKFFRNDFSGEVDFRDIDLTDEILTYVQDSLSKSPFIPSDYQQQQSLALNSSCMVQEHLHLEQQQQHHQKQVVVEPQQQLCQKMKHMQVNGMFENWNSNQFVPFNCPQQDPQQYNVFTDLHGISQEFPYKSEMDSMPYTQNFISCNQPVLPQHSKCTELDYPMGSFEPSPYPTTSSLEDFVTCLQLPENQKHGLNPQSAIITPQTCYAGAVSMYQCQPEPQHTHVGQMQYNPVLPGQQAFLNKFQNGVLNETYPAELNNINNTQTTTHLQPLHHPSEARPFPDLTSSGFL
# Chain of Hepatocyte nuclear factor 3-beta (Homo sapiens) (Q9Y261 whole entry, looked up): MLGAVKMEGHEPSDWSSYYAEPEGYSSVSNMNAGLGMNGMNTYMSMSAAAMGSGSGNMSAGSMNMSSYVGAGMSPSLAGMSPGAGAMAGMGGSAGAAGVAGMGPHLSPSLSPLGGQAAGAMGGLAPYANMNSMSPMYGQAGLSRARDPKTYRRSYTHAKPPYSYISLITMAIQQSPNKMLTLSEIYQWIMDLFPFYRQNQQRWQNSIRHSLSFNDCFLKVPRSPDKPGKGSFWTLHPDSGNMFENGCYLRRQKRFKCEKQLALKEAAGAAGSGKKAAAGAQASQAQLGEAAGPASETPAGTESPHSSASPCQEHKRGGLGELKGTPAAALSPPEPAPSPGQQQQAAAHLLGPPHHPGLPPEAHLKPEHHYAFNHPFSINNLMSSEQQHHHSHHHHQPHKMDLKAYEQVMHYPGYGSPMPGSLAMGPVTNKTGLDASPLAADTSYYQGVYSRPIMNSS
# Chain of Bile acid receptor (Homo sapiens) (Q96RI1 whole entry, looked up): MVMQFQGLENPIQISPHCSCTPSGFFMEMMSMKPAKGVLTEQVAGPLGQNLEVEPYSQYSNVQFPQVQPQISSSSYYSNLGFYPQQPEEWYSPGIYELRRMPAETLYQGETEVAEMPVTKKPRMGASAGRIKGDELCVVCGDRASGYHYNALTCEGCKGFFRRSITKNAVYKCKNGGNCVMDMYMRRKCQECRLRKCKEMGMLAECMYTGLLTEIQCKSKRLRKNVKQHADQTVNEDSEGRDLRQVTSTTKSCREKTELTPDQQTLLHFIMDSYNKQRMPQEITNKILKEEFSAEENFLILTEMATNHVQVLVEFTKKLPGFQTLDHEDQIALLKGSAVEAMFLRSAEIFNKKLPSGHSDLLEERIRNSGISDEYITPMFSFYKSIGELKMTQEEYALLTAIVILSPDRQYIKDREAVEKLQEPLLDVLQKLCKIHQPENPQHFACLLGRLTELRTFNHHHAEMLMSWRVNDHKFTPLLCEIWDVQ
# Chain of CCAAT/enhancer-binding protein beta (Homo sapiens) (P17676 whole entry, looked up): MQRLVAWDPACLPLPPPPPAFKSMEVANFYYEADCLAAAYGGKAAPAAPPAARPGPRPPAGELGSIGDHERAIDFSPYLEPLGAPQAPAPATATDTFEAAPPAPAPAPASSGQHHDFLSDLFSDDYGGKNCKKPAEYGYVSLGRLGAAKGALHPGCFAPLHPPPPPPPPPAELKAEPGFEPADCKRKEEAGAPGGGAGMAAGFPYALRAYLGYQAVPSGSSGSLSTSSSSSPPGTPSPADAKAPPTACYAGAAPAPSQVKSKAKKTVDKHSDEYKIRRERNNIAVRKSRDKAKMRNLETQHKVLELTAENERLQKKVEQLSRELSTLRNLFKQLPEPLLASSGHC
compound,measurement,setting,value
CCC(=O)O,outcome,[1],inactive
same,outcome,[2],inactive
same,outcome,[3],inactive
same,outcome,[4],inactive
same,outcome,[5],inactive
same,outcome,[6],inactive
same,outcome,[7],inactive
same,outcome,[8],inactive
same,outcome,[9],inactive
same,outcome,[10],inactive
same,outcome,[11],inactive
same,outcome,[12],inactive
same,outcome,[13],inactive
same,outcome,[14],inactive
same,outcome,[15],inactive
CCCCCCCCCCCCCC[n+]1ccccc1,outcome,[1],inactive
same,outcome,[2],inactive
same,outcome,[3],inactive
same,AC50,[4],0.252 µM (active)
same,AC50,[5],19.8 µM (active)
same,AC50,[6],1.22 µM (active)
same,outcome,[7],inactive
same,outcome,[8],inactive
same,outcome,[9],inactive
same,outcome,[16],inactive
same,AC50,[10],2.52 µM (active)
same,outcome,[17],inactive
same,outcome,[11],inactive
same,outcome,[12],inactive
same,AC50,[13],18.2 µM (active)
same,outcome,[14],inactive
same,outcome,[18],inactive
same,outcome,[15],inactive
same,outcome,[19],inactive
CCN(CCC#N)c1ccccc1,outcome,[1],inactive
same,outcome,[2],inactive
same,outcome,[3],inactive
same,outcome,[4],inactive
same,outcome,[5],inactive
same,outcome,[6],inactive
same,outcome,[7],inactive
same,outcome,[8],inactive
same,outcome,[9],inactive
same,outcome,[16],inactive
same,outcome,[10],inactive
same,outcome,[11],inactive
same,outcome,[12],inactive
same,outcome,[13],inactive
same,outcome,[14],inactive
same,outcome,[18],inactive
same,outcome,[15],inactive
same,outcome,[19],inactive
O=S(=O)(O)c1ccccc1,outcome,[1],inactive
same,outcome,[2],inactive
same,outcome,[3],inactive
same,outcome,[4],inactive
same,outcome,[5],inactive
same,outcome,[6],inactive
same,outcome,[8],inactive
same,outcome,[9],inactive
same,outcome,[16],inactive
same,outcome,[10],inactive
same,outcome,[17],inactive
same,outcome,[12],inactive
same,outcome,[13],inactive
same,outcome,[14],inactive
same,outcome,[18],inactive
same,outcome,[15],inactive
same,outcome,[19],inactive
CCc1cccc(CC)c1N(COC)C(=O)CS(=O)(=O)O,outcome,[1],inactive
same,outcome,[2],inactive
same,outcome,[3],inactive
same,outcome,[4],inactive
same,outcome,[5],inactive
same,outcome,[6],inactive
same,outcome,[8],inactive
same,outcome,[9],inactive
same,outcome,[16],inactive
same,outcome,[10],inactive
same,outcome,[17],inactive
same,outcome,[11],inactive
same,outcome,[12],inactive
same,outcome,[13],inactive
same,outcome,[14],inactive
same,outcome,[18],inactive
same,outcome,[15],inactive
same,outcome,[19],inactive
O=C(Nc1cccc([N+](=O)[O-])c1)c1cc2ccccc2cc1O,outcome,[1],inactive
same,outcome,[2],inactive
same,AC50,[3],0.411 µM (active)
same,AC50,[4],2.31 µM (active)
same,outcome,[5],inactive
same,AC50,[6],1.17 µM (active)
same,AC50,[8],2.35 µM (active)
same,outcome,[9],inactive
same,outcome,[16],inactive
same,outcome,[10],inactive
same,outcome,[17],inactive
same,AC50,[11],3.32 µM (active)
same,outcome,[13],inactive
same,outcome,[14],inactive
same,outcome,[18],inactive
same,outcome,[15],inactive
same,outcome,[19],inactive
CC1CNCC(C)O1 (stereo unspecified),outcome,[1],inactive
same,outcome,[20],inactive
same,outcome,[2],inactive
same,outcome,[4],inactive
same,outcome,[6],inactive
same,outcome,[7],inactive
same,outcome,[8],inactive
same,outcome,[9],inactive
same,outcome,[16],inactive
same,outcome,[10],inactive
same,outcome,[17],inactive
same,outcome,[11],inactive
same,outcome,[13],inactive
same,outcome,[14],inactive
same,outcome,[18],inactive
same,outcome,[15],inactive
same,outcome,[19],inactive
